The text below walks through data of PubChem BioAssay (NCI).

Test systems include SR leukemia; RPMI-8226 leukemia; OVCAR-8 ovarian; OVCAR-5 ovarian; SK-OV-3 ovarian; IGROV1 ovarian; OVCAR-3 ovarian; HS 578T breast; NCI/ADR-RES ovarian; T-47D breast; BT-549 breast; MDA-MB-435 melanoma; SW-620 colon; MCF7 breast; HCT-116 colon; HCC-2998 colon; KM12 colon.
Holding throughout (assay): NCI-60 one-dose screen, 48 h (100 = growth as untreated, 0 = no growth, -100 = all killed)
Common to all, as to details: 10 µM unless noted

Compounds without any hit were thinned out: in the full panel of roughly 83,000, 20% have a hit.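 Growth was measured after 48 h exposure to one concentration of compound in 96-well plates. Values under 10 count as active.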 Values without a mark were called inactive. Calls of active or inactive are those of the source.

With `C=C(C)[C@@H]1CC[C@]2(C)[C@H](CC[C@@H]3[C@@H]([C@@](C)(O)CCC=C(C)C)CC[C@]32C)[C@@]1(C)CCC(=O)O`, the growth is 21.4% [100 µM] with SR leukemia; 0.565% [100 µM] (active) in the assay on RPMI-8226 leukemia; 14.8% [100 µM] with OVCAR-8 ovarian; 3.52% [100 µM] (active) in the assay with OVCAR-5 ovarian; 18.4% [100 µM] with SK-OV-3 ovarian; -24.2% [100 µM] (active) with IGROV1 ovarian. The growth with OVCAR-3 ovarian is -70.2% [100 µM] (active); in the assay with HS 578T breast, -16.7% [100 µM] (active); with NCI/ADR-RES ovarian, 6.42% [100 µM] (active); with T-47D breast, 17% [100 µM]; with BT-549 breast it was -22% [100 µM] (active); in the assay on MDA-MB-435 melanoma it was -36.7% [100 µM] (active). For the same molecule, the growth was 0.938% [100 µM] (active) in the assay on SW-620 colon; 7.92% [100 µM] (active) with MCF7 breast; -39.4% [100 µM] (active) with HCT-116 colon; -37.4% [100 µM] (active) in the assay with HCC-2998 colon; -55.2% [100 µM] (active) with KM12 colon.
Turning to `Cc1cnc(N)nc1OCC(C)(C)CNC(=O)c1cccc(-c2ccc(S(=O)(=O)Nc3ccc4c(c3)N(C(=O)C3CC3)CCC4)cc2)c1`, the growth in the assay on SR leukemia is 79.9%; in the assay with RPMI-8226 leukemia, 44.6%; in the assay with OVCAR-8 ovarian, 62.3%; with OVCAR-5 ovarian it was 79.4%; in the assay with SK-OV-3 ovarian, 68.2%; in the assay on IGROV1 ovarian, 63.4%. The growth was 68.2% with OVCAR-3 ovarian; 64.4% with HS 578T breast; 105% in the assay with NCI/ADR-RES ovarian; 20% in the assay with T-47D breast; 78% in the assay on BT-549 breast; 50.4% in the assay on MDA-MB-435 melanoma. The growth is 73.9% with SW-620 colon; 43.6% with MCF7 breast; 61.3% in the assay on HCT-116 colon; 72.6% in the assay with HCC-2998 colon; 61.8% in the assay on KM12 colon.
Take `CC(=O)n1cc(C=O)c2ccccc21`: the growth is 97.3% in the assay on SR leukemia; 97.6% in the assay on RPMI-8226 leukemia; 86.7% in the assay on OVCAR-8 ovarian; 104% in the assay on OVCAR-5 ovarian; 116% in the assay on SK-OV-3 ovarian; 112% in the assay with IGROV1 ovarian. Besides, the growth with OVCAR-3 ovarian was 104%; in the assay on HS 578T breast it was 104%; in the assay with NCI/ADR-RES ovarian, 96.4%; in the assay on T-47D breast, 98.8%; with BT-549 breast, 96.5%; in the assay on MDA-MB-435 melanoma it was 109%. Moreover, the growth in the assay with SW-620 colon is 102%; in the assay on MCF7 breast it was 94.8%; in the assay with HCT-116 colon it was 109%; in the assay on HCC-2998 colon, 100%; in the assay on KM12 colon it was 94%.
Take `C=C(C)[C@@H]1CC[C@]2(C(=O)NCCNCCNCCN)CC[C@]3(C)[C@H](CC[C@@H]4[C@@]5(C)CCC(=O)C(C)(C)[C@@H]5CC[C@]43C)[C@@H]12`: the growth in the assay with SR leukemia was 4.96% [100 µM] (active); in the assay with RPMI-8226 leukemia it was -30.7% [100 µM] (active); in the assay on OVCAR-8 ovarian, -75% [100 µM] (active); with OVCAR-5 ovarian, -44.1% [100 µM] (active); with SK-OV-3 ovarian, 70.5% [100 µM]; in the assay on IGROV1 ovarian it was -84.8% [100 µM] (active). Also, the growth was -72.5% [100 µM] (active) with OVCAR-3 ovarian; 47.8% [100 µM] in the assay on HS 578T breast; -73.3% [100 µM] (active) in the assay with NCI/ADR-RES ovarian; -4.36% [100 µM] (active) with T-47D breast; 58.3% [100 µM] in the assay on BT-549 breast; -49.9% [100 µM] (active) with MDA-MB-435 melanoma. The growth in the assay on SW-620 colon is -76.7% [100 µM] (active); with MCF7 breast, -58% [100 µM] (active); in the assay with HCT-116 colon it was -80.7% [100 µM] (active); in the assay with HCC-2998 colon, -90% [100 µM] (active); in the assay with KM12 colon it was -81.9% [100 µM] (active).
As to `C[n+]1cccc(NC(=O)c2ccc3ccc4ccc(C(=O)Nc5ccc[n+](C)c5)nc4c3n2)c1`, the growth in the assay with SR leukemia is 75%; in the assay on RPMI-8226 leukemia, 61.5%; in the assay on OVCAR-8 ovarian it was 62.5%; in the assay on OVCAR-5 ovarian, 79.5%; with SK-OV-3 ovarian it was 8.34% (active); in the assay with IGROV1 ovarian, 32.3%. The growth with OVCAR-3 ovarian is 62.4%; with HS 578T breast it was 74.7%; with NCI/ADR-RES ovarian, 101%; in the assay on T-47D breast, 12%; in the assay on BT-549 breast it was 90.4%; in the assay with MDA-MB-435 melanoma it was 67.8%. Also, the growth in the assay with SW-620 colon was 56%; in the assay with MCF7 breast, 54%; in the assay with HCT-116 colon, 43.1%; in the assay on HCC-2998 colon it was 42%; in the assay with KM12 colon it was 42.2%.
Consider `C=C(C)[C@@H]1CC[C@]2(C)[C@H](C(=O)C=C3[C@@H]4C[C@](C)(C(=O)N5CCN(C)CC5)CC[C@]4(C)CC[C@]32C)[C@@]1(C)CCC#N`, for which the growth is 34.7% [100 µM] in the assay on SR leukemia; -54.5% [100 µM] (active) in the assay on RPMI-8226 leukemia; -70.9% [100 µM] (active) with OVCAR-8 ovarian; -75.9% [100 µM] (active) in the assay on OVCAR-5 ovarian; -76.1% [100 µM] (active) with SK-OV-3 ovarian; -76% [100 µM] (active) in the assay on IGROV1 ovarian. The growth in the assay on OVCAR-3 ovarian is -76.6% [100 µM] (active); with HS 578T breast, -54.8% [100 µM] (active); with NCI/ADR-RES ovarian it was -81.3% [100 µM] (active); in the assay with T-47D breast it was -40.5% [100 µM] (active); with BT-549 breast it was -73.3% [100 µM] (active); with MDA-MB-435 melanoma it was -81% [100 µM] (active). Further, the growth with SW-620 colon was -80% [100 µM] (active); with MCF7 breast, -71.1% [100 µM] (active); in the assay with HCT-116 colon it was -70.7% [100 µM] (active); in the assay on HCC-2998 colon, -94% [100 µM] (active); in the assay with KM12 colon, -80.2% [100 µM] (active).
On to `C[C@H]1[C@H](C)CC[C@]2(C(=O)O)CC[C@]3(C)C(=CC[C@@H]4[C@@]5(C)C/C(=C/c6cccnc6)[C@H](O)C(C)(C)[C@@H]5CC[C@]43C)[C@H]12`, for which the growth is 25.4% [100 µM] in the assay with SR leukemia; -4.1% [100 µM] (active) in the assay with RPMI-8226 leukemia; 12.4% [100 µM] in the assay on OVCAR-8 ovarian; -13.7% [100 µM] (active) with OVCAR-5 ovarian; 5.9% [100 µM] (active) with SK-OV-3 ovarian; 7.23% [100 µM] (active) in the assay with IGROV1 ovarian. Moreover, the growth is -39% [100 µM] (active) in the assay on OVCAR-3 ovarian; 4.34% [100 µM] (active) in the assay on HS 578T breast; 1.11% [100 µM] (active) with NCI/ADR-RES ovarian; 15.2% [100 µM] in the assay with T-47D breast; -7.55% [100 µM] (active) with BT-549 breast; 7.2% [100 µM] (active) in the assay on MDA-MB-435 melanoma. Further, the growth in the assay on SW-620 colon is 14.9% [100 µM]; in the assay with MCF7 breast, 3.47% [100 µM] (active); in the assay with HCT-116 colon, -24.6% [100 µM] (active); in the assay on HCC-2998 colon, -8.19% [100 µM] (active); in the assay with KM12 colon it was -37.1% [100 µM] (active).
